The results in this text go back to PubChem BioAssay (EPA / NIEHS).

Calls of active or inactive are those of the source. Rule for the calls: active = hit-call score of the fitted dose curve at least 0.9, where 1 is the maximum; inactive = score below 0.9.

Read-out in the test: Potassium channel subfamily K member 1 (KCNK1), KCNK1 (gene 3775)
As to the kind of experiment: LTEA_HepaRG_KCNK1: Life Technologies and Expression Analysis (LTEA) Assay for Potassium channel subfamily K member 1 (KCNK1) using HepaRG (AID 2283511). To be noted: mRNA level, 48 h; actives raise or lower the signal. How it is done: LTEA_HepaRG is a cell based, multiplexed-readout assay that uses HepaRG, a human liver cell line, with measurements taken at 48 hours after chemical dosing on a 96-well plate.LTEA_HepaRG_KCNK1 is one of 102 assay component(s) measured in the LTEA HepaRG cell culture assay. It is a marker of Hyperplasia.Data from the assay component LTEA_HepaRG_KCNK1 was analyzed into 1 endpoint. This assay endpoint, LTEA_HepaRG_KCNK1, was analyzed with bidirectional fitting relative to DMSO as the negative control and baseline of activity. Using a type of inducible reporter, measures of mRNA induction for gain or loss-of-signal activity can be used to understand regulation of transcription factor activity. To generalize the intended target to other relatable targets, this assay endpoint is annotated to the ion channel intended target family, where the subfamily is potassium channel.
A total of 1060 chemcials from the ToxCast library were tested in eight-point concentration-response experiments. Cell culture and cytotoxicity assays were conducted at Thermo Fisher Scientific's Custom Services facility (Madison, WI). A single lot of human HepaRG cells (Thermo Fisher Scientific, Frederick, MD) was used for the cell culture experiments. 96-well format collagen type I coated plates of human HepaRG cells were prepared using established methods. Briefly, cryopreserved HepaRG cells were thawed, plated at a density of approximately 100,000 cells/well in HepaRG Thaw, Plate, and General Purpose media (HPRG770, Thermo Fisher Scientific), and incubated for 48 hours. 0.5% DMSO was selected as vehicle control to balance the requisite need of DMSO in HepaRG cultures to maintain differentiation (for example, baseline metabolism, proportions of hepatocytes vs. cholangiocytes), while enabling further hepatic receptor pathway activation (for example, PXR and CAR) in response to chemical exposure. 48 hours after plating, the culture medium was replaced with HepaRG Serum-Free Incudtion Media. Cells were exposed to each test chemical in duplicate and maintained in CO2 incubators for another 48 hours. Chemical plates were thawed to room temperature and 200x concentrations of treatment groups were prepared. 8-point conentration-reponse curves were made with the highest exposure at 100 uM, followed by half-log dilutions, all in 0.5% DMSO. Each test plate contained variouse controls, induction positive controls (1mM phenobarbital), cytotoxicity positive controls ([…] aflatoxin B1), vehicle controls (0.5% DMSO), and total lysis controls (0.5% DMSO). Cell morphology images were taken using an Essen IncuCyte FLR automated microscope, with six 96-well plates imaged in about 24 minutes. Images were captured and exported and JPEG files. Spent culture media was transfered to black-well plates for the LDH assay, and remaining media was sorted at -80 C for later use. Cells were treated with RLT buffer and frozen until shipped for gene expression analysis. Total RNA was isolated from the cell suspension in 75 uL of Buffer RLT (Qiagen, Germantown, MD 20874) by Quintiles/Expression Analysis (Durham, NC) using a custom isolation procedure. Total RNA from each plate well was transferred to a preamplification plate. Fluidigm's 96.96 Dynamic ArrayTM (Fluidigm, Amsterdam, the Netherlands) technology was used for gene expression analyses by quantitative reverse transcription polymerase chain reaction (qRT-PCR, performed by Quintiles/Expression Analysis, Durham, NC)89. Standard TaqManTM Assays (Applied Biosystems/ThermoFisher Scientific, Foster City, CA) were used to assess the expression of 93 genes selected based on their selectivity and sensitivity to important hepatic receptors known to be modulated by environmental chemicals; importance in human hepatocyte functionality; and hepatotoxicity. […]
Take `O=C(N[C@@H](c1ccccc1)[C@@H]1CCCCN1)c1cccc(C(F)(F)F)c1Cl`: the AC50 is 50 µM (active).
Regarding `Cc1cc(Cc2ccc(N)c(C)c2)ccc1N`, the outcome was inactive.
`CN(C)C(=O)NC1(c2ccccc2)CCN(CCC[C@]2(c3ccc(Cl)c(Cl)c3)CCCN(C(=O)c3ccccc3)C2)CC1`: the AC50 was 16.1 µM (active).
`C=CCCCCCCCCCCCC`: the compound was classed as inactive.
On to `S=c1[nH]c2ccccc2s1`, for which the compound was called inactive.
The same measure, in the same setting: with `O=C1O[C@H]([C@H](O)CO)C(O)=C1O` the entry was “inactive”; with `NC1CCCCC1`, “inactive”; with `CC(=O)S[C@H](C(=O)N[C@H]1Cc2ccccc2[C@H]2CCC[C@@H](C(=O)O)N2C1=O)C(C)C`, “inactive”.
For the compound `N[C@@H](Cc1c[nH]c2ccccc12)C(=O)O`, the result was inactive.
For `O=C1CCCCC1`, the call was inactive.
As to `OCC(O)CO`, the result was inactive.
Consider `CC(COCC(C)OC(=O)c1ccccc1)OC(=O)c1ccccc1` (stereo not given), for which the outcome was inactive.
`CC(=O)OCC(COC(C)=O)OC(C)=O`: the compound was called inactive.
As to `O=C1OC(c2ccc(O)cc2)(c2ccc(O)cc2)c2ccccc21`, the outcome was inactive.
Turning to `O=C(O)CN(CC(=O)O)CC(=O)O`, the compound was called inactive.
On to `CCCCCCCCCC[N+](C)(C)[O-]`, for which the call was inactive.
As for `CCCCc1nc2cccnc2n1Cc1ccc(-c2ccccc2-c2nnn[nH]2)cc1`, the call was inactive.
On the same count and under the same terms, as for `O=C(O)c1[nH]n(-c2ccc(S(=O)(=O)O)cc2)c(=O)c1N=Nc1ccc(S(=O)(=O)O)cc1`, the entry is “inactive”; as for `O=C(Oc1ccccc1)c1cccc(C(=O)Oc2ccccc2)c1`, “inactive”.
As to `CCCCCCCCCCCCCCOS(=O)(=O)O`, the result was inactive.
Turning to `C/C=C/c1ccc(OC)cc1`, the compound was called inactive.
Regarding `CC(C)(C)c1ccccc1`, the result was inactive.
Still for that read-out and setting: with `CC1=C(C)S(=O)(=O)CCS1(=O)=O` the entry was “inactive”; with `CCCCC(CC)COP(=O)(OCC(CC)CCCC)OCC(CC)CCCC` (stereo not given), “inactive”.
Still for that read-out and setting: as for `CN(C)CCCN(C)CCCN(C)C`, the entry is “inactive”; as for `CCc1nc(N)nc(N)c1-c1ccc(Cl)cc1`, “inactive”; as for `O=C1NC(=O)C(c2ccccc2)(c2ccccc2)N1`, “inactive”.
Still for that read-out and setting: as for `CC(C)(O)c1ccc(CNC(=O)c2cccnc2Oc2ccc(F)cc2)cc1`, the entry is “inactive”; as for `CSc1ccc(Oc2ccc(S(N)(=O)=O)cc2CN(C)C)cc1C`, “inactive”; as for `CC(C)c1cccc(C(C)C)c1NC(=O)NS(=O)(=O)c1cc(C(C)(C)O)co1`, “inactive”.
For `OCC(CO)n1cnc(-c2ccc(F)cc2)c1-c1ccnc(Oc2ccccc2)n1`, the compound was classed as inactive.
In the case of `CCOCCOCCO`, the compound was classed as inactive.
In the case of `CCCCCCC(C=O)=Cc1ccccc1`, the compound was called inactive.
In the case of `COC(=O)CCCC(=O)OC`, the outcome was inactive.
As for `CCCCC(CC)COC(=O)CCCCCCCC(=O)OCC(CC)CCCC` (stereo not given), the outcome was inactive.
As for `CC(=O)CC(c1ccccc1)c1c(O)c2ccccc2oc1=O` (stereo not given), the result was inactive.
Take `CN(C)CCCN1c2ccccc2Sc2ccc(Cl)cc21`: the call was inactive.
The same measure, in the same setting: as for `Cn1cnc2c1c(=O)[nH]c(=O)n2C`, the entry is “inactive”; as for `CN(C)C(=O)NC1(c2ccccc2)CCN(CC[C@@]2(c3ccc(F)c(F)c3)CN(C(=O)c3ccccc3)CCO2)CC1`, “inactive”.
For `CCc1cc(C2=C(C(=O)O)N(c3ccccc3C(F)(F)F)S(=O)(=O)c3ccccc32)cc2c1OCO2`, the AC50 is 73.3 µM (active).

The AC50 is the concentration giving half of the maximal activity seen.
